Reference: PubChem BioAssay (NCATS)
Inconclusive results are not listed. Unmarked numbers belong to inactive results. Calls of active or inactive are those of the source. The call rests on the fitted dose curve; in most records, active means well fitted curve in the direction sought with a large enough effect; inconclusive means small, poorly fitted or top-dose-only effect, or another doubt; inactive means no such curve, though single readings can be large; an effect the other way counts as inactive or inconclusive.

System: Tov112D
Assay: Primary qHTS to identify gynecologic anti-cancer compounds using libraries of approved drugs and bioactive compounds (AID 1345084); further: nearly all actives have a fitted effect of over 55% in size
Settings: Gynecologic cancer cell panel viability, ATPlite luminescence, 48 h; series mostly up to 57.5 µM; activity change, negative = cytotoxicity: at the top concentration
Summary of the method: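 Five-point cytotoxicity, 48 h drug exposure at 37 C, 5% CO2, on cells seeded 16 h beforehand. ATP content read by ATPlite luminescence.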
On the % scale 0 is the no-effect control and ±100 the full control effect; potency means the concentration at half of the fitted maximal effect.

Structure (SMILES)	activity change, negative = cytotoxicity [%]	Potency
Cc1ccc(O)c2ncccc12	-1.93	
COc1cccc2c1C(=O)c1c(O)c3c(c(O)c1C2=O)C[C@@](O)(C(=O)CO)C[C@@H]3O[C@H]1C[C@H](N)[C@H](O)[C@H](C)O1		0.891 µM (active)
CC(C)n1nc(-c2cc3cc(O)ccc3[nH]2)c2c(N)ncnc21		7.94 µM (active)
c1ccc(OCc2ccc(CCCN3CCOCC3)cc2)cc1	-23.9	
Oc1ccc(O)cc1	4.71	
NC(=NCCCCCCN=C(N)/N=C(\N)Nc1ccc(Cl)cc1)/N=C(\N)Nc1ccc(Cl)cc1	-0.659	

System: not listed separately
Assay: Drug repurposing screens with cells derived from glioblastoma tumor samples (AID 1345199); further: nearly all actives have a fitted effect of over 40% in size
Settings: GBM patient neurospheres viability, ATP luminescence, 48 h; at 20 µM (top of the series); tumour line C
Summary of the method: (§1)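 Primary testing used CD133+ neurospheres from four GBM patients, seven concentrations, 48 h exposure and ATP-based viability; confirmation added three slower-growing patient lines.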

Structure (SMILES)	activity, negative = cell killing [%]
CCOc1ccc(Cc2nccc3cc(OCC)c(OCC)cc23)cc1OCC	6.5
CCCCOc1cc(C(=O)NCCN(CC)CC)c2ccccc2n1	9.91
CC(=O)N(O)CCCCCNC(=O)CCC(=O)N(O)CCCCCNC(=O)CCC(=O)N(O)CCCCCN	5.11
CCCCCCCCCCCCCCCC[N+](C)(C)CCN(Cc1ccc(OC)cc1)c1ncccn1	-23.1
COc1c(C)c2c(c(O)c1C/C=C(\C)CCC(=O)O)C(=O)OC2	-18.6

Same assay, conditions: GBM patient neurospheres viability, ATP luminescence, 48 h; at 45.9 µM (top of the series); tumour line B

Structure (SMILES)	activity, negative = cell killing [%]
CCN(CC)C(=O)/C(C#N)=C/c1cc(O)c(O)c([N+](=O)[O-])c1	-9.02
OC[C@H]1O[C@@H](n2cnc3c(=S)nc[nH]c32)[C@H](O)[C@@H]1O	-25.4
CCOc1ccc2nc3cc(N)ccc3c(N)c2c1	-17.9
CC(CCc1ccccc1)NCC(O)c1ccc(O)c(C(N)=O)c1 (stereo not drawn)	-24.2
COc1cccc2c1C(=O)c1c(O)c3c(c(O)c1C2=O)C[C@@](O)(C(=O)CO)C[C@@H]3O[C@H]1C[C@H](N)[C@H](O)[C@H](C)O1	-6.08

Same assay, conditions: GBM patient neurospheres viability, ATP luminescence, 48 h; at 45.9 µM (top of the series); tumour line D

Structure (SMILES)	activity, negative = cell killing [%]
CCN(CC)C(=O)/C(C#N)=C/c1cc(O)c(O)c([N+](=O)[O-])c1	4.73
CCOc1ccc2nc3cc(N)ccc3c(N)c2c1	-30.3
CC(CCc1ccccc1)NCC(O)c1ccc(O)c(C(N)=O)c1 (stereo not drawn)	-11.2
COc1cccc2c1C(=O)c1c(O)c3c(c(O)c1C2=O)C[C@@](O)(C(=O)CO)C[C@@H]3O[C@H]1C[C@H](N)[C@H](O)[C@H](C)O1	-1.75

Same assay, conditions: GBM patient neurospheres viability, ATP luminescence, 48 h; at 46 µM (top of the series); tumour line A

Structure (SMILES)	activity, negative = cell killing [%]
CCN(CC)C(=O)/C(C#N)=C/c1cc(O)c(O)c([N+](=O)[O-])c1	-20
CCOc1ccc2nc3cc(N)ccc3c(N)c2c1	-14.8
COc1cccc2c1C(=O)c1c(O)c3c(c(O)c1C2=O)C[C@@](O)(C(=O)CO)C[C@@H]3O[C@H]1C[C@H](N)[C@H](O)[C@H](C)O1	-30.7

Same assay, conditions: GBM patient neurospheres viability, ATP luminescence, 48 h; at 46.1 µM (top of the series); tumour line C

Structure (SMILES)	activity, negative = cell killing [%]
CCN(CC)C(=O)/C(C#N)=C/c1cc(O)c(O)c([N+](=O)[O-])c1	7.42
CN(C)CC/C=C1\c2ccccc2Sc2ccc(Cl)cc21	-26.8
CCOc1ccc2nc3cc(N)ccc3c(N)c2c1	1.93
CC(C)=CCC1C(=O)N(c2ccccc2)N(c2ccccc2)C1=O	3.79
C[n+]1c2cc(N)ccc2cc2ccc(N)cc21 (tested in a mixture with another compound)	-16
CC(=O)Oc1ccc2c(c1)CC[C@@H]1[C@@H]2CC[C@]2(C)[C@@H](O)CC[C@@H]12	-5.95
CC(CCc1ccccc1)NCC(O)c1ccc(O)c(C(N)=O)c1 (stereo not drawn)	-24
COc1cccc2c1C(=O)c1c(O)c3c(c(O)c1C2=O)C[C@@](O)(C(=O)CO)C[C@@H]3O[C@H]1C[C@H](N)[C@H](O)[C@H](C)O1	-4.46
Oc1ccc(O)cc1	-0.769

Same assay, conditions: GBM patient neurospheres viability, ATP luminescence, 48 h; tumour line A

Structure (SMILES)	Potency
CCCCOc1cc(C(=O)NCCN(CC)CC)c2ccccc2n1	3.98 µM (active)
CN(C)CC/C=C1\c2ccccc2Sc2ccc(Cl)cc21	6.31 µM (active)
OC[C@H]1O[C@@H](n2cnc3c(=S)nc[nH]c32)[C@H](O)[C@@H]1O	1.41 µM (active)
CCCCCCCCCCCCCCCC[N+](C)(C)CCN(Cc1ccc(OC)cc1)c1ncccn1	8.91 µM (active)
C[n+]1c2cc(N)ccc2cc2ccc(N)cc21 (tested in a mixture with another compound)	35.5 µM (active)
CC(=O)Oc1ccc2c(c1)CC[C@@H]1[C@@H]2CC[C@]2(C)[C@@H](O)CC[C@@H]12	12.6 µM (active)

System: astro
Assay: as above
Settings: viability, ATP luminescence, 48 h; series mostly up to 45.9 µM; activity, negative = cell killing: at the top concentration
Summary of the method: as §1

Structure (SMILES)	Potency	activity, negative = cell killing
CCCCCCCCCCCCCCCC[N+](C)(C)CC	5.62 µM (active)	
CCCCOc1cc(C(=O)NCCN(CC)CC)c2ccccc2n1		-18.7% [at 21.2 µM]
CN(C)CC/C=C1\c2ccccc2Sc2ccc(Cl)cc21	22.4 µM (active)	
CCCCCCCCCCOCC(O)CN (stereo not drawn)	28.2 µM (active)	
OC[C@H]1O[C@@H](n2cnc3c(=S)nc[nH]c32)[C@H](O)[C@@H]1O		-15.5%
O=C1[C@H]2CCCC[C@H]2C(=O)N1CCCCN1CCN(c2nsc3ccccc23)CC1		-29.4%
Cc1cccc(C)c1NC(=O)CN1CCN(CCCC(c2ccc(F)cc2)c2ccc(F)cc2)CC1		-22.7% [at 21.2 µM]
COc1cc2c(cc1OC)C(C(C(=O)N(CCc1ccc(OC)c(OC)c1OC)CCc1ccc(OC)c(OC)c1OC)c1ccccc1)=NCC2 (stereo not drawn)		-21.3%
CC(=O)N(O)CCCCCNC(=O)CCC(=O)N(O)CCCCCNC(=O)CCC(=O)N(O)CCCCCN		-20.5% [at 21.2 µM]
COCc1c(C(C)C)nc(C(C)C)c(/C=C/[C@@H](O)C[C@@H](O)CC(=O)O)c1-c1ccc(F)cc1	0.1 µM (active)	
CC(C)(C)CC(C)(C)c1ccc(O)c(Cc2ccc(Cl)cc2Cl)c1	22.4 µM (active)	
CCOc1ccc2nc3cc(N)ccc3c(N)c2c1		-18.8%
CC(C)=CCC1C(=O)N(c2ccccc2)N(c2ccccc2)C1=O		-16.3%
Oc1c(Cl)cc(Cl)cc1Sc1cc(Cl)cc(Cl)c1O	10 µM (active)	
CN1CCC(=C2c3ccccc3Sc3ccccc32)CC1	11.2 µM (active)	
CC(Cc1cccc(C(F)(F)F)c1)NCCOC(=O)c1ccccc1 (stereo not drawn)		-28.4%
C[n+]1c2cc(N)ccc2cc2ccc(N)cc21 (tested in a mixture with another compound)	11.2 µM (active)	
COc1cc2c(cc1OC)C(=O)C(CC1CCN(Cc3ccccc3)CC1)C2 (stereo not drawn)		-24.9%
CCCCCCC[N+](CC)(CC)CCCCc1ccc(Cl)cc1	8.91 µM (active)	
CCCCC(CC)CN=C(N)NC(N)=NCCCCCCN=C(N)NC(N)=NCC(CC)CCCC (stereo not drawn)	11.2 µM (active)	
CC(CCc1ccccc1)NCC(O)c1ccc(O)c(C(N)=O)c1 (stereo not drawn)		-9.79%
Cc1ccc(O)c2ncccc12		-25.3%
c1ccc(OCc2ccc(CCCN3CCOCC3)cc2)cc1		-16.3%
NC(=NCCCCCCN=C(N)/N=C(\N)Nc1ccc(Cl)cc1)/N=C(\N)Nc1ccc(Cl)cc1	11.2 µM (active)	
O=c1c(-c2ccccc2)c1-c1ccccc1	12.6 µM (active)	
